# Most compounds without a hit are left out; they make up all but 21% or so of the library.
# HCV inhibitor = inhibitors of hepatitis C virus infection. AID 651820. 3.4% of 340,000 active. Huh7.5.1 HCVcc-Cre infection, luciferase reporter, 44 h. Potency, µM (titrated, usually from 41.8 µM), for the others: at the top dose activity change, negative = inhibition, usual class: inhibitors; also: potency is read from the fitted curve at half-maximal effect; % is scaled to controls: 0 for no effect and ±100 for the full control effect
#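 HCVcc-Cre virus at an moi near 0.5 was added right after compound to cells cultured 4 h from seeding (1,000 cells/well). Luciferase activity was determined 44 h later, 15 min after substrate addition at RT.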
# Pf growth 48h = inhibits P. falciparum growth in the first generation, 48 h; P. falciparum luciferase growth in erythrocytes, 48 h; Potency, µM (highest dose often 28.7 µM), for inactives: at the highest dose activity change, negative = inhibition, most hits filed as inhibitors; 5.9% of 310,000 active; AID 504832; also: potency is read from the fitted curve at half-maximal effect; % is scaled to controls: 0 for no effect and ±100 for the full control effect
#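 Firefly luciferase activity from engineered P. falciparum reports growth; inhibitors lower the luminescent signal. Cultures contained 2% hematocrit erythrocytes at 0.1% final parasitemia.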
# Cycloheximide cs = affects cycloheximide protein synthesis inhibition readout, counter-screen. cell reporter, cycloheximide protein synthesis inhibition counterscreen. 12% of 300,000 active. max response, %; in the data active = max response mostly above about 13%, no sharp cut-off; inactive = mostly below about 14%; also: read at 38.3 µM for the half of the compounds with a filed dose; 0% is about no effect
# Shiga toxin inh = blocks Shiga toxin action in Vero cells; Vero cells, Shiga toxin protein synthesis inhibition reporter; 9.2% of 290,000 active; inhibition, % at 38.7 µM; AID 2315; in the data active = inhibition mostly above about 28%, no sharp cut-off; inactive = mostly below about 43%; also: 0% is about no effect
# AMA1-RON2 inh = disrupts binding of P. falciparum AMA1 to RON2 | AID 720542 | AlphaScreen AMA1-biotinylated RON2 peptide binding | 0.2% of 360,000 active | Potency, µM (series often up to 58.2 µM), for the others: at the top dose activity change, negative = inhibition, actives largely listed as inhibitors;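 also: potency is read from the fitted curve at half-maximal effect; 0% = vehicle wells and -100% = peptide control; nearly all actives have a fitted effect of over 45% in size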
#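 AMA1 (3D7) with his tag at 25 nM final met compounds first, then biotinylated RON2 peptide at 25 nM; detection used donor plus acceptor beads, 10 µg/mL apiece, read by AlphaScreen after 30 min at room temperature.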
# Pf growth 96h = P. falciparum growth inhibition at 96 hour, primary screen for plastid delayed-death inhibitors. P. falciparum luciferase reporter growth, 96 h. Potency, µM (titrated, usually from 28.7 µM), without a hit: top-dose activity change, negative = inhibition, usual class: inhibitors. 6.9% of 320,000 active; also: potency is read from the fitted curve at half-maximal effect; % is scaled to controls: 0 for no effect and ±100 for the full control effect
#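 Plates of compound plus infected erythrocytes (2% hematocrit, 0.05% parasitemia final) incubate 96 hours, 37 C, 5% CO2. Detection reagent added; reduced luminescence from the parasites' luciferase reporter flags inhibition.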
# * hit, by the source's call; ? = inconclusive; · = not tested or not shown; + = active, no number. Unless noted, calls follow the shape of the dose curve; as a rule, active = well fitted curve in the direction sought with a large enough effect; inconclusive = small, poorly fitted or top-dose-only effect, or another doubt; inactive = no such curve, though single readings can be large; an effect the other way counts as inactive or inconclusive.
SMILES,HCV inhibitor,Pf growth 48h,Cycloheximide cs,Shiga toxin inh,AMA1-RON2 inh,Pf growth 96h
O=C(Oc1ccc[nH]c1=O)C1CC1,·,·,·,·,19%,·
O=C1c2c(O)ccc(O)c2C(=O)c2c(NCCNCCO)ccc(NCCNCCO)c21,1.1µM*,0.83µM*,·,·,10µM*,0.93µM*
Cc1cc(C)c2sc(NNC(=O)c3ccc(S(=O)(=O)N4CCc5ccccc5C4)cc3)nc2c1,2.8µM*,?,-1,-4,38%,12µM*
CC(Oc1ccccc1)C(=O)N1CCN(c2ncccn2)CC1 (stereo unspecified),-1%,7%,·,·,-9%,-2%
CCC(C)[C@H]1COCCS(=O)(=O)N1Cc1ccccc1 (stereo partly specified),1%,8%,7,10,0%,-4%
COC(=O)[C@@H](c1ccccc1)N(C)S(=O)(=O)c1cccc(S(=O)(=O)N(C)[C@@H](C(=O)OC)c2ccccc2)c1,?,13µM*,1,-6,10%,?
O=C(CSc1nncs1)Nc1nnc(-c2ccccc2)o1,30%,0%,-2,-11,-9%,12%
C=CCNC(=O)c1c(N)n(CCN2CCOCC2)c2nc3ccccc3nc12,6%,-15%,-3,46,2%,40%
COc1c(Br)cc([N+](=O)[O-])c(OC)c1C(=O)NC(=O)Nc1nc(C)cc(C)n1,-16%,1%,-1,-11,-6%,6%
CC1(C(=O)NS(=O)(=O)c2ccccc2)CCN1C(=O)c1ccc(C2CCCCC2)cc1 (stereo unspecified),·,·,·,·,7%,·
CCOC(=O)C1(Cc2ccccc2C)CCCN(Cc2cc(OC)c(O)c(OC)c2)C1 (stereo unspecified),-7%,?,13*,38*,-1%,-27%
O=c1c2oc3ccccc3c2ncn1Cc1ccccc1F,1%,?,30*,33,17%,?
COc1cc(SC)ccc1C(=O)NCCOc1c(C)cc(C)cc1C,·,13µM*,-4,-9,7%,4.7µM*
COc1cc(NC(=O)CCC(=O)N2CCN(S(=O)(=O)c3ccc(C)cc3)CC2)cc(OC)c1,?,·,·,·,-2%,·
CCCCSc1ncnc2c1ncn2C1CCCCO1 (stereo unspecified),-6%,·,·,·,6%,·
CNC(=O)[C@H](Cc1c[nH]c2ccccc12)NC(=O)[C@@H](CC(=O)NO)CC(C)C,·,3.8µM*,·,·,·,11%
Cc1ccc(C(=O)c2cc3c(cc2N)OCCO3)cc1,12%,5%,-3,1,?,-26%
CCOc1ccc2nc3sc(C(=O)N4CCN(C)CC4)c(N)c3cc2c1,11µM*,?,17*,63,26%,·
O=C(CN1CCC(n2nnc3cc(C(F)(F)F)ccc32)CC1)Nc1ccc2c(c1)CCC2,-13%,·,-6,-6,-1%,?
Cc1csc2ncc(C(=O)Nc3ccccc3F)c(=O)n12,0%,91%,24*,31,1%,62%
c1ccc(CSc2ccc(-c3ccco3)nn2)cc1,3%,195%,26*,84,-28%,211%
COc1ccc(C(=O)NC(=S)Nc2ccccc2F)cc1,-7%,144%,56*,67*,-3%,?
CCCc1nc(NCc2ccccc2)c(C#N)c2c1CCCC2,9%,6.6µM*,-2,-1,1%,?
Cc1cnn(-c2cc(N/N=C/c3ccc(F)cc3)ncn2)c1,12%,6%,-5,-19,-6%,?
O=C(Nc1ccc2c(c1)CCC2)c1cc2ccccc2o1,-3%,·,65*,55*,9%,-75%
Cc1ccc(NC(=O)ON=C2CCCC2)cc1,3%,4.7µM*,55*,+,9%,20%

# Bioassay records: PubChem, National Center for Advancing Translational Sciences (NCATS)
